Data: publication PMC12864922, “TDP-43 directly inhibits mRNA accumulation in neurites through modulation of mRNA stability”
The full ranking holds about 9,900 sequences; the median of “r (bound/input frequency ratio)” is about 0.7, and the highest 2% start at about 6.5. What follows is part of a selection rich in the highest values, with near analogues and random picks from the rest.

B1: ENSMUSG00000058297.30|Spock2|71:75;79:92;101:112;126:132;141:150;156:181 (ssRNA)
RNA: GGGAGUUCUACAGUCCGACGAUCGCUUCGAUAUCCGCAUGCUACAGGCAACUUAGCAAAUGGAUCCGGAAGUCAGUGCGGAGGACCCUGGCUCCAGUGGGGGAGGACUGGGGACACACGCUACACACAUACACACAUAUGAGAACACACACAUACAUGUGAGAUGUGACACACACAUGUGAGAACACACAUACUGAGAACACACACACACACACACACACACACAUGUGAGUCACCCAAAGGUCCCUAUGUUAUUGAUUUUCAAAUGCACACUUUCACACACAAGGAUACACUAACAGACCAACUCUUGCGGUCGCACUAGUGUGGAAUUCUCGGGUGUCAAGG
B2: ENSMUSG00000031028.17|Tub|206:210 (ssRNA)
RNA: GGGAGUUCUACAGUCCGACGAUCGCUUCGAUAUCCGCAUGCUACUCUGUCCAGCUUUGACAGCAAGCUGGCCUGCGAGUAGAGGCCCCCCACUGCCUUUAGGUGGCCCAGUCCGGAGUGGAGCUUGCCUGCCUGCCAAGACAGCCCUGCCUACCCUCUGUUCAUAGGCCCUCUAUGGGCUUUCUGGCCUUACCAACCAGAGACUGGCUGCUCUGCCUCUGCUGCUGAAGCAGGGGGGACAGCAAAUGGCAUACACAGGAGAAGAAUAUUUCUGUGCCCCAAGGUCAACACACAUGCCCAGUCCCUCUUGCGGUCGCACUAGUGUGGAAUUCUCGGGUGUCAAGG
B3: ENSMUSG00000031028.285|Tub (ssRNA)
RNA: GGGAGUUCUACAGUCCGACGAUCGCUUCGAUAUCCGCAUGCUAUGCAGGUAAGGAGGCUGGAUUGAUGUAAAUGGAAGUAGUACUUUAAGAAAGCUCUAGAUUUCCCAGGUUGGACACUCGACGAAAGGCACACCUGCUGCAGCAGGUUCUGACACACCUGAGCCAUACAUUGCCAUCAGAGAACCCUCAGCGAGGUAGCCUUUGUUUACAGUCUAGUUUCUAGAGGGCAGUAGGACUUCCAUGCUGGGGCUGGCCUAUCUCCUGAUGAAAGAUUACAGUGCCAUCUCCUUCCCAUAGUUCUGCUCUUGCGGUCGCACUAGUGUGGAAUUCUCGGGUGUCAAGG
B4: ENSMUSG00000061578.738|Ksr2 (ssRNA)
RNA: GGGAGUUCUACAGUCCGACGAUCGCUUCGAUAUCCGCAUGCUAUUGUCUAAGGCUGUGGGUUUUAAAUACCUGCUGCAGGCCUCCCAUCUCUGGCUCUUUGUUUCCACUCUGGCCCAAGUUUGAGUCUCCAUAUGGGCCCUUCCUGUCCUCAUGCCCUGCCUGUCUUCAUUCCACCCAUCCACCCUCCUAAGGAUUGGUCUUGUUCCGAGAGUGAUCCUGGUAACGCCAAGCCUCCCUCUGCCCCUGUGUUGGCUUCUGUGACGGACUACCACACACCAAGAGGUUUUUCACAGUGAAGAUGUCUCUUGCGGUCGCACUAGUGUGGAAUUCUCGGGUGUCAAGG
B5: ENSMUSG00000061578.1348|Ksr2 (ssRNA)
RNA: GGGAGUUCUACAGUCCGACGAUCGCUUCGAUAUCCGCAUGCUACUCUUCCUCCUGUCCCACAGCCCCCAGGUCAGAGCCAAGCGCAUCAUCUGCAGCACACAUGUCUGUCUCCACAGGCAAGCAACCUUGCCAAGGCAGGCCAGACAGGACAGCCCAGCUUCCCACUCCAGACAUGUUGUUCUUACAUCUCUGACCCAGUGAUCUUUCUAGGGGUCUGUCACAUGUCCCAACAGGUGGACAGCUCUCCAAGUCACCAACCUGAGGAAAAUAUCCCUCCUUGUAAAAAGGCUUUCUCUUUGUAACUCUUGCGGUCGCACUAGUGUGGAAUUCUCGGGUGUCAAGG
B6: ENSMUSG00000029028.239|Lrrc47 (ssRNA)
RNA: GGGAGUUCUACAGUCCGACGAUCGCUUCGAUAUCCGCAUGCUAGUGCGAGAGCCGUUAGCUGUCAGAACUAGUGAAGCUCCAGGCUCCUCGUGGCAGACCCUGGACAACGCUGGUAGCUGUUCUCCAUGAGACACGGCUGCUCACAGGUCCCUUUGAGUGGCUGUGGCAAGUACUCACCUACUAAGUGUUUAGGGUGGAGCUAUCCUGUGCUCACCCUGUCUCCCCCCAGUUCCUGCUGUUCCCUCCAGCCCAGCCCAGCCCAGGUGUGAGAUUCAUUGAGAUUUUUGAAACUGUUUUUACAGCUCUUGCGGUCGCACUAGUGUGGAAUUCUCGGGUGUCAAGG
B7: ENSMUSG00000029028.154|Lrrc47 (ssRNA)
RNA: GGGAGUUCUACAGUCCGACGAUCGCUUCGAUAUCCGCAUGCUAGCUUGUUUCCAGGCACCGUGCUGCCGCCAUGCUCCCAGGGCAGCAUCUGCCUUCCACGGCUGUGCUUGGAACUGUAGUGCUGGUCGUUGUUGGCACAUCUGCGCCUUGGCCAAGGAAGUUAUCUAUGUCCGUGUAGUCCUUUGUAGUCAGACAGAUGCUUCGUGGACUGUGCCUCACACAUGGCCCUGCAGGCUCCAUGUCAGCGUGUCCCACUAUUCAUGUCCCAUCUCUGUGCAUCCUGACUGCGCACAUCCCAUCUCCUCUUGCGGUCGCACUAGUGUGGAAUUCUCGGGUGUCAAGG
B8: ENSMUSG00000061578.113|Ksr2|98:102;184:189;252:256 (ssRNA)
RNA: GGGAGUUCUACAGUCCGACGAUCGCUUCGAUAUCCGCAUGCUACUCCCAUUUUGUAAGAACACUGUUCUAACUCACCUCAUGCCCACGCUACCCUGGGCAACUGGAGAACACCAUAGCGUUUCAGCUGAUGUGACAUUUGCACACACCUUUACCAGUUCACCAUCAUUCAUGGCUUCCCCCAAAGUCCCGAGUCCUGAGAACCGGGGCUGUGGCAAGAGAGUUCUGCACACAUCUCUCUGUGGGGCUAGCAAUGCCGGGGUUAAGUUCUCCCUCGGUGAUGGAGACGGUCCUGGCAUACCAUGCUCUUGCGGUCGCACUAGUGUGGAAUUCUCGGGUGUCAAGG
B9: ENSMUSG00000034801.54|Sos2 (ssRNA)
RNA: GGGAGUUCUACAGUCCGACGAUCGCUUCGAUAUCCGCAUGCUAUCAAUGACCUUGGCCAUAUGUAGUCAUUGACACUGGAAUAGUAUUUGUAAAGGUUUUUAAUUUAUUCAAAAAGACAUAGUAUUUUAGUACUUUUUACAGAAAUGCUACUGAUUAAAUAAGCUCUUAAGAAUUAGUAAACUUGUUGGAUGGCAGUGGCCCACAGCUGUAAUCCCAGCACCCUGGUUGCAGGGGCAGGUGGGCUUCAGGGUUUGAGAGCAGCCUGGUCUACAGAGCAAGUCCCAGGACAGCCAGGGCUACACCUCUUGCGGUCGCACUAGUGUGGAAUUCUCGGGUGUCAAGG
B10: ENSMUSG00000090935.235|Synj2bp (ssRNA)
RNA: GGGAGUUCUACAGUCCGACGAUCGCUUCGAUAUCCGCAUGCUAGGGGACUAGGGGAUCAUAUUCCCUCAUAUAUAAUCAAGACUCAUAUUGAAAAAUGAGUUCUGGAUUGUAAAGAGAACUUACUUUUUCCACUUGCCUGUAAGUCUUUGUCCACAAGUUAAAAACAUACACAGUGCUAAGGAAUGAUCAUAACUGAAACAUUUCAAGAACUAUUAGCAGAGCAUGUAUAUUGAGGAUGGGGAAGUUAGCUUUAAAAGAGAAUGCUCAGUCAGUGACAUUAGGAAAAUAAUGACUGAAGCAAUCUCUUGCGGUCGCACUAGUGUGGAAUUCUCGGGUGUCAAGG

Each binder was assayed against TDP-43 (Homo sapiens, UniProt Q13148 1-414) (assay: RNA Bind-n-Seq with designed 260-mer pool; 25 mM Tris-HCl, 150 mM KCl, 3 mM MgCl2, BSA (printed 500 mg/mL), 20 units/mL SUPERase IN; pH not stated; 500 nM RNA pool, 1 h, 4 C; TDP-43 5, 50, 500 nM; high values mean tight binding). Conditions: protein: recombinant; tags: SBP (GST cleaved off with PreScission; pGEX-GST-SBP).
Sequence of TDP-43 (Q13148 whole entry): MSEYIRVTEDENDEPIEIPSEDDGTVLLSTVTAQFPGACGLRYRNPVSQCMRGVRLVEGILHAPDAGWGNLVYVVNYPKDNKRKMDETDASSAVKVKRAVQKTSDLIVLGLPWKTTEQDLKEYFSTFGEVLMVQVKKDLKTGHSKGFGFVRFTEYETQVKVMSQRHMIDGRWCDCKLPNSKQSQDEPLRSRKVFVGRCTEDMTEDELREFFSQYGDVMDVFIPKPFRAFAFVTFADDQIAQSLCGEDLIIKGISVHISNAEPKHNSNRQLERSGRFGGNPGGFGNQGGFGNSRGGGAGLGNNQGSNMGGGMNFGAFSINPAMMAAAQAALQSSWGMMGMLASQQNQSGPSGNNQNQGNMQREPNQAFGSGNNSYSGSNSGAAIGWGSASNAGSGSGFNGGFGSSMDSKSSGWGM
In short: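 Streptavidin beads captured recombinant SBP-tagged TDP-43 at 5, 50 or 500 nM, and the beads were incubated for 1 h at 4 °C with 500 nM of an in vitro-transcribed pool of 260-nt 3′ UTR oligos in 25 mM Tris-HCl, 150 mM KCl, 3 mM MgCl2, BSA and SUPERase IN. After washing, bound RNA was eluted with biotin, reverse transcribed, PCR-amplified and sequenced. Binding is reported as R, the mapped-read-normalized abundance of each oligo in the bound sample divided by its abundance in the input. Two independent protein batches served as duplicates.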
In the case of B1, the binding signal is reported as 2.07 R (bound/input frequency ratio).
B2 was tested, and the binding signal was 0.458 R (bound/input frequency ratio).
B3 was tested, and the binding signal was 0.881 R (bound/input frequency ratio).
For B4, the binding signal was 1.57 R (bound/input frequency ratio).
With B5 the binding signal was 0.533 R (bound/input frequency ratio).
For B6, the binding signal was 0.716 R (bound/input frequency ratio).
In the case of B7, the binding signal is reported as 1.62 R (bound/input frequency ratio).
For B8, the binding signal was 0.484 R (bound/input frequency ratio).
With B9 the binding signal was 0.356 R (bound/input frequency ratio).
For B10, the binding signal was 0.157 R (bound/input frequency ratio).
